From PubChem BioAssay
Shown are actives, neighbours in structure and some others; about 1.4% of the full set was active somewhere.
Bcl-xL primary = blocks human Bcl-xL binding to Bim BH3 peptide; actives 0.7% (n = 320,000); inhibition, % at 10.9 µM; GST-Bcl-xL / FITC-Bim BH3 peptide fluorescence polarization;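 active = inhibition above the mean of all tested compounds plus 3 SD, cutoff set per campaign, cut at about 30% in these data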;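 also: 0% = DMSO wells and 100% = unlabeled Bim-BH3 peptide competitor; inhibitors lower millipolarization by displacing the labeled peptide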
MCL1-BIM inh = disrupts human MCL1 binding to BIM-BH3 peptide. AID 2057. GST-MCL1 / FITC-Bim-BH3 fluorescence polarization. inhibition, % at 10.9 µM. actives 0.68% (n = 320,000);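 active = inhibition above the mean inhibition of all tested compounds plus 3 SD, set per campaign, cut at about 40% in these data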;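 also: 0% = DMSO wells and 100% = unlabeled Bim-BH3 peptide control; higher means more loss of mP so more displacement of Bim peptide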
eLon inh = inhibits E. coli Lon protease; actives 0.42% (n = 360,000); AID 602123; inhibition, % at 7.94 µM; purified E. coli Lon protease, fluorescence polarization; in the data active = inhibition above about 13%, passing the limit was not always enough;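 also: 0% = enzyme with probe and DMSO and 100% = no enzyme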
GLD-1 RNA inh = GLD-1-TGE RNA interaction inhibition (C. elegans). actives 0.44% (n = 320,000). inhibition, % at 5.96 µM. AID 2280. purified GLD-1 + fluorescein TGE RNA, fluorescence polarization;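 active = percent inhibition above a per-plate cutoff, the plate mean of test compounds plus 3 SD, cut at about 30% in these data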;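 also: 0% = DMSO wells with GLD-1 and probe and 100% = wells lacking GLD-1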
Target sequence (Q17339 whole entry, looked up): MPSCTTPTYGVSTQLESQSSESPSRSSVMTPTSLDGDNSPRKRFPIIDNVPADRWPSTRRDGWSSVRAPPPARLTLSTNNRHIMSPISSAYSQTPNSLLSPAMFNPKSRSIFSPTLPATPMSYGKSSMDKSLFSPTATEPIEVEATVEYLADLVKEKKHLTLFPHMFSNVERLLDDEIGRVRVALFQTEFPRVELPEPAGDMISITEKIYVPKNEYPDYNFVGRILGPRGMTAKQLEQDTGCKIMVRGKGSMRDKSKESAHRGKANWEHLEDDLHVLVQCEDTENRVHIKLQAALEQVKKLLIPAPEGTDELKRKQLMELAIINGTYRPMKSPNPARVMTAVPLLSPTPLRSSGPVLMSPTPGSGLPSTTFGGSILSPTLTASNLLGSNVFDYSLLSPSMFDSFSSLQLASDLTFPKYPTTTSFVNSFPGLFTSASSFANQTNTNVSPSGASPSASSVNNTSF
MEX-5 binding = C. elegans MEX-5 TCR-2 RNA binding activity; activity score (negative = inhibition of binding), % at 10 µM; AID 1832; MEX-5/FITC-TCR2 RNA binding, fluorescence polarization; hits give low values; actives 0.38% (n = 300,000);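 active = inhibition past about -25% in most replicates, and total fluorescence under double the plate's negative control median, limit read from the data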;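 also: 0% = DMSO and -100% = 5 µM competing unlabeled TCR2 RNA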
An asterisk follows results filed as active; i = inactive; u = inconclusive; x = no result given.

SMILES	Bcl-xL primary	MCL1-BIM inh	eLon inh	GLD-1 RNA inh	MEX-5 binding
O=C(N/N=C/c1cc(Cl)cc([N+](=O)[O-])c1O)c1ccc2c(c1)OCO2	6.7	30.0	-10.4	-3.0	-31.1*
Cc1c(C(=S)NC(=O)C2CC2)c(=O)n(-c2ccccc2)n1C	7.1	6.6	2.1	-4.9	4.6
Cc1c(Cl)cccc1NC(=O)Cn1cnc(S(=O)(=O)N2CCCC2)c1	5.9	-2.1	-14.9	7.2	-0.9
CCOC(=O)C(=O)Cc1nc2ccccc2s1	-8.1	-5.7	-69.5	46.2*	5.6
O=C(O)c1[nH]c2ccc(Br)cc2c1CCN1C(=O)c2cccc([N+](=O)[O-])c2C1=O	10.1	9.4	-13.6	-3.8	2.5
CCOC(=O)CP(=O)(c1ccccc1)c1ccccc1	-1.5	-0.5	-7.1	4.3	2.4
O=C(CN1c2ccccc2Sc2ccccc21)NNC(=S)Nc1ccc(Cl)cc1	9.8	5.9	3.4	4.1	-0.9
O=C(NN=Cc1ccc(O)cc1)c1ccccc1NS(=O)(=O)c1cccs1	x	x	-7.7	14.0	x
CC1(C)CC(=O)C(C=Nc2cc(C(=O)c3ccccc3)ccc2N)=C(O)C1	-4.8	-23.8	-16.6	4.3	-14.6
COC(=O)c1ccc2c(c1)C(C)(C)C(/C=C/c1ccccc1O)=[N+]2C	-4.7	-40.5	-44.8	39.7*	u
COc1cc(/C=C2\CCCc3c2nc2ccccc2c3C(=O)O)cc(Br)c1O	6.8	8.4	-5.4	3.8	-0.2
COc1ccc(OC)c(S(=O)(=O)Nc2c(NC3CCCCC3)c3ccccc3oc2=O)c1	2.6	-0.6	-3.0	-1.5	-2.5
Cc1c(NC(=O)CCSCCc2ccccn2)cccc1[N+](=O)[O-]	0.9	5.5	-7.5	-2.8	-1.2
CC(C)CC(c1nnnn1C1CCCC1)N1CCC(C(N)=O)CC1 (configuration not stated)	0.7	-1.9	3.9	-3.0	1.5
Cc1cccc(C)c1NC(=O)C(C)N1CCCC1 (configuration not stated)	4.3	-0.3	-2.7	8.4	1.2
CC(=O)Nc1cccc(NC(=O)Cc2cccs2)c1	8.5	5.9	-2.6	6.6	-3.2
CCC(=S)/C=C1\Sc2ccc3ccccc3c2N1CCCS(=O)(=O)O	14.2	25.8	x	-4.1	-68.1*
CCCN(C(=O)c1cc(C)ccc1C)c1c(N)n(Cc2ccccc2)c(=O)[nH]c1=O	-5.6	2.6	6.0	6.8	x
O=C(O)C1=CC(=C(c2ccc(O)c(C(=O)O)c2)c2ccc(O)c(C(=O)O)c2)C=CC1=O	75.5*	108.1*	x	92.4*	x
CSc1sccc1/C=C(/C#N)C(=O)c1ccco1	-0.6	-0.4	3.0	-1.8	-27.1*
O=C(N/N=C/c1cc(Cl)cc([N+](=O)[O-])c1O)c1ccccc1NS(=O)(=O)c1cccs1	-1.6	9.2	5.5	-2.8	-46.7*
CCN1CCN(c2nc3c(C)cccn3c(=O)c2/C=C(\C#N)S(=O)(=O)c2ccc(Cl)cc2)CC1	15.0	12.2	-13.8	5.0	-11.7
COCCCNC(=O)C1=CCN(S(=O)(=O)c2ccc(C)cc2)CC1	-0.2	1.1	0.7	11.5	0.0
COC(=O)CCC(=O)OC1(C)C(=O)C=C2C=C(C3CC3)N(CCCCO)C=C2C1=O (configuration not stated)	21.8	19.3	-19.6	16.1	0.8
Cc1c(S(=O)(=O)c2ccccn2)c(N)n(Cc2ccccc2)c1C	55.2*	47.0*	-21.5	22.2	-1.8
SMILES	Bcl-xL primary	MCL1-BIM inh	eLon inh	GLD-1 RNA inh	MEX-5 binding
CCn1c(SCc2nc3sc(C(=O)O)c(C)c3c(=O)[nH]2)nc2ccccc21	23.5	28.0	-41.8	0.0	-42.7*
CCCC1=NCCn2cccc21	33.2*	30.9	7.4	27.9	-3.2
O=C(O)CCC(C(=O)O)N1C(=O)C2C3CCC(C3)C2C1=O (configuration not stated)	x	x	-20.8	x	x
Nc1ccc(S(N)(=O)=O)cc1N	32.9*	38.1	-33.4	1.2	0.8
CCOC(=O)/C=c1\s/c(=C\c2ccc3cc(OC)ccc3c2)c(=O)n1CC(=O)NCc1ccc2c(c1)OCO2	6.7	2.8	-5.4	2.5	-31.0*
CN(C(=O)NC1CCCCC1)[C@H]1C[C@H]2c3[nH]c4ccccc4c3CCN2C(=O)[C@H]1CO	x	x	-12.0	x	x
CC(=O)C1=C(c2cccc([N+](=O)[O-])c2)N(C(C)=O)n2c(C)nnc2S1	5.3	10.2	5.8	7.9	-47.0*
CC1=C(C(=O)NCc2ccccc2)C(c2ccc(C)o2)n2ncnc2N1 (configuration not stated)	38.5*	41.6*	-1.3	29.9	0.0
CCOc1ccc(-c2nn(-c3ccccc3)cc2/C=C2\SC(=S)N(C3CCS(=O)(=O)C3)C2=O)cc1 (configuration not stated)	-0.3	3.1	-6.0	0.1	-30.5*
COCCNC(=O)CSc1ccc(-c2nc3ccccc3[nH]2)cn1	61.4*	-8.0	1.0	1.0	-0.7
O=C(NCc1ccc(OC(F)(F)F)cc1)c1cccc2c1C(=O)c1ccc(N3CCC(Cc4ccccc4)CC3)cc1S2(=O)=O	x	x	-14.7	121.5*	x
O=C(NCc1cccc(F)c1)c1cccc2c1C(=O)c1ccc(N3CCCC3)cc1S2(=O)=O	x	x	-111.5	55.1*	x
Oc1ccc(/C=N/Nc2ncnc3nc[nH]c23)cc1	5.9	-3.8	5.7	-0.6	-29.0*
C=C(CN(C)C)C(=O)c1ccc2c(c1)OCO2	x	x	-9.3	x	x
CSc1nc(O)c(N=Nc2ccc(F)cc2F)c(=O)[nH]1	37.1*	42.3*	-14.2	-12.2	3.7
CC(c1nnc(SCC(=O)c2c(N)n(C3CC3)c(=O)[nH]c2=O)n1-c1ccc(F)cc1)N(C)C (configuration not stated)	-1.0	-2.3	-5.9	2.2	x
O=C(NCc1cc(C(F)(F)F)ccc1Cl)c1cccc2c1C(=O)c1ccc(N3CCCCC3)cc1S2(=O)=O	x	x	-26.4	75.8*	x
Cc1cccc(NC(=O)c2ccc([N+](=O)[O-])s2)c1C	-4.0	0.7	-1.6	5.6	0.4
CCOC(=O)COn1c(=O)c(-c2ccc(F)cc2)[n+]([O-])c2ccccc21	x	x	0.2	x	-1.5
O=C1COc2ccccc2N1Cc1c(F)cccc1Cl	47.4*	8.4	-3.0	-2.2	2.4
CC(=O)CSc1nc2cc3c(cc2cc1C#N)OCCO3	34.1*	41.8*	-13.3	-13.8	-12.8
CCOc1cc(N2CCOCC2)c(OCC)cc1NC(C)C(=O)N1CCN(CC)CC1 (configuration not stated)	x	x	-5.0	x	-27.9*
COc1ccc(CNC(=O)OCCN2CCN(Cc3ccccc3)CCC2=O)cc1	15.0	14.5	-5.1	1.5	0.3
CN(Cc1ccon1)C(=O)CC1C(=O)NCCN1Cc1ccc(Cl)c(F)c1 (configuration not stated)	36.4*	34.8	7.7	24.6	-3.9
O=C(C1=C(O)C(=O)N(c2ncccn2)C1c1ccc(Cl)cc1)c1ccco1 (configuration not stated)	4.2	6.9	-6.5	4.0	-3.3
CCCCN(C)C(=O)c1nc2ccccn2c1CNC1CCC1	9.0	11.0	-9.8	2.8	-0.5
